Screening results: PubChem BioAssay, National Center for Advancing Translational Sciences (NCATS)
Rows were chosen to be rich in hits. Some 8.1% of all compounds tested hit in one or more screens of this group.
KB-3-1 tox – kills parental KB-3-1 adenocarcinoma cells; KB-3-1 viability, CellTiter-Glo ATP luminescence, 72 h; Potency, µM (series often up to 46.1 µM), hits mostly cytotoxic; actives 1.4% (n = 400,000); AID 1347075; also: nearly all actives have a fitted effect of over 60% in size
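KB-3-1 parental drug-naive adenocarcinoma cells in DMEM/10% FBS, incubated 72 h at 37 C with pin-transferred compounds across a concentration series. Viability by CellTiter-Glo luminescence; concentration-response curves fitted after normalization.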
KB-V1 MDR tox – KB-V1 MDR subline cytotoxicity; KB-V1 MDR cells viability, CellTiter-Glo, 72 h; Potency, µM (titrated, usually from 46.1 µM), most hits filed as cytotoxic; actives 3.4% (n = 400,000); AID 1347076; also: nearly all actives have a fitted effect of over 60% in size
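KB-V1, DMEM (no phenol red) + 10% FBS; cpd pin-transferred, titration series; 72 h, 37 degrees C; CellTiter-Glo, luminescence. Data normalized, curve-fit.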
SW480 rereplic – inducers of DNA re-replication in SW480 colon cancer cells | SW480 DNA re-replication, Hoechst DNA content imaging, 48 h | Potency, µM (top dose mostly 46.1 µM), hits mostly activators | actives 1.8% (n = 340,000) | AID 624297; also: nearly all actives have a fitted effect of over 55% in size
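First, 250 cells per well were seeded. Next, compound or vehicle (23 nL) was pinned in, plates sat 48 hr at 37 C. Finally Hoechst was added for 40 min before fluorescence scanning.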
ELG1 repair inh – blocks ELG1-dependent DNA repair in HEK293T cells; HEK293T ELG1-luciferase reporter, luminescence, 16 h; DNA damage induced by 5-fluorouridine; Potency, µM (titrated, usually from 46.1 µM), usual class: inhibitors; actives 2.3% (n = 330,000); AID 504467; also: nearly all actives have a fitted effect of over 55% in size
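Cells (2,000 per well) received 5-fluorouridine plus test compound or DMSO and were incubated 16 hr at 37 °C, 5% CO2. Luciferase activity was read by luminescence 30 min after ONE-Glo addition; signal suppression marked inhibition of damage-induced ELG1 function.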
MCF10A rereplic – induces DNA re-replication in MCF 10a normal breast cells; MCF 10A DNA re-replication, Hoechst nuclear intensity, 48 h; Potency, µM (series often up to 46.1 µM), actives largely listed as activators; actives 2.9% (n = 350,000); also: nearly all actives have a fitted effect of over 50% in size
Of the large screens only hits and unclear results are named; the others gave an inactive call. Calls follow the shape of the dose curve; as a rule, active = well fitted curve in the direction sought with a large enough effect; inconclusive = small, poorly fitted or top-dose-only effect, or another doubt; inactive = no such curve, though single readings can be large; an effect the other way counts as inactive or inconclusive.

CCCCNc1c(-c2cccc(SC3CCCCC3)c2)nc2ccc(Cl)cn12	KB-3-1 tox inconclusive, KB-V1 MDR tox inconclusive, ELG1 repair inh inconclusive, MCF10A rereplic 25.9µM
COCCNC(=O)c1ccc(-c2nc(CN3CCc4ccccc43)c(C)o2)cc1	KB-3-1 tox inconclusive, KB-V1 MDR tox 10µM (no result: SW480 rereplic, ELG1 repair inh, MCF10A rereplic)
CCN(CC)C(=O)Oc1ccc(NC(C)=O)cc1	none
Cc1cc(/C=N\NC(=O)CC(=O)NC2CCCCC2)c(C)n1-c1cccc(Cl)c1Cl	KB-3-1 tox inconclusive, KB-V1 MDR tox 23µM, SW480 rereplic inconclusive, MCF10A rereplic inconclusive
COCc1cc(=O)[nH]c(Nc2nc3ccccc3o2)n1	KB-3-1 tox 7.08µM, SW480 rereplic inconclusive, ELG1 repair inh inconclusive, MCF10A rereplic inconclusive
O=C(NNC1=Nc2ccccc2SC1)c1ccc(Cl)cc1	KB-3-1 tox inconclusive, KB-V1 MDR tox inconclusive, SW480 rereplic 18µM, ELG1 repair inh 6.5µM, MCF10A rereplic inconclusive
Cc1ccc(NC(=O)Cn2cc(S(=O)(=O)Cc3ccccc3)c3ccccc32)cc1C	KB-3-1 tox inconclusive (no result: SW480 rereplic, ELG1 repair inh, MCF10A rereplic)
CC1CCN(Cc2c(C(=O)N3CCc4ccccc4C3)nc3ccc(Cl)cn23)CC1	none
O=C(CNC(=O)c1ccc2c(c1)OCO2)N/N=C(Br)/C=C/c1ccccc1	KB-3-1 tox inconclusive, SW480 rereplic inconclusive, ELG1 repair inh inconclusive, MCF10A rereplic 9.2µM
C=C1CCN([C@@H](C)C(=O)OCc2ccc(C)cc2)S(=O)(=O)c2ccccc21	SW480 rereplic inconclusive, MCF10A rereplic inconclusive
O=C(CSc1ncc2c(n1)-c1cc(Cl)ccc1N(Cc1ccccc1)S2(=O)=O)Nc1ccc(F)cc1F	KB-V1 MDR tox 13µM (no result: SW480 rereplic, ELG1 repair inh, MCF10A rereplic)
Cc1[nH]nc2c1C(c1cnn(C)c1)C(C#N)=C(N)O2 (stereo not given)	none
COC(=O)[C@]1(C)N[C@H](CN(C)S(=O)(=O)c2ccc(OC)cc2)[C@@H]2C(=O)N(C)C(=O)[C@@H]21	none
CCOC(=O)c1ccc2c(c1)n(CC)c(/C=C/N(C)c1ccccc1)[n+]2CC	ELG1 repair inh inconclusive
COc1cccc(C(=O)NNC(=S)NC2CCCCC2)c1	KB-V1 MDR tox 23µM, ELG1 repair inh inconclusive
O=C(Cc1ccccc1)Nc1ccc(NC(=O)C2CC2)nc1	none
CCc1nc(-c2cc3ccc(C)cc3[nH]c2=O)no1	ELG1 repair inh inconclusive
CCN(CC)CCCN(C(=O)c1ccco1)c1nc(-c2ccc(C)cc2)cs1	SW480 rereplic inconclusive
C/C(=N\NC(=O)Cc1ccc(Cl)cc1)c1ccc(F)cc1	none
CCOc1ccc(C(C)NC(=O)C2CCN(S(=O)(=O)c3ccc(OC)cc3)CC2)cc1OCC (stereo not given)	KB-V1 MDR tox 20.6µM (no result: ELG1 repair inh)
Cc1cccc(Cn2c(O)c(N=NC(=S)Nc3ccccc3F)c3ccccc32)c1	KB-3-1 tox inconclusive, KB-V1 MDR tox inconclusive, ELG1 repair inh 3.7µM
CCCCC1CCC(C(=O)N(CC(C)C)c2c(N)n(CCCC)c(=O)[nH]c2=O)CC1 (stereo not given)	none
Cc1ccc(NC(=S)NNc2ncc(C(F)(F)F)cc2Cl)cc1	KB-3-1 tox inconclusive, ELG1 repair inh inconclusive
C/C(Cl)=C/Cn1c(NCCN(C)C)nc2c1c(=O)n(C)c(=O)n2C	none
C#CCOCCOCCOCCNc1nc(N2CCOCC2)nc(N2CCN(C(=O)CCCCCCCCCCNC(=O)Cn3cc(CCCCCN)nn3)CC2)n1	none
CCOC(=O)c1c(NC(=O)COC(=O)c2ccccc2NC)sc(C(=O)N(C)C)c1C	KB-V1 MDR tox inconclusive, ELG1 repair inh 18µM
CCCN1CCc2c(sc(NC(=O)c3ccc(S(=O)(=O)N(C)c4ccccc4)cc3)c2C(N)=O)C1	SW480 rereplic inconclusive, ELG1 repair inh inconclusive, MCF10A rereplic 6.5µM
O=c1[nH]c2ccc(Cl)cc2c(-c2ccccc2)c1N1CCN(c2ccccn2)CC1	KB-V1 MDR tox 13µM, SW480 rereplic inconclusive
COc1cccc(NC(=O)CN(C)C(=O)c2cc(-c3cccc(Br)c3)nc3ccccc23)c1	KB-3-1 tox inconclusive, KB-V1 MDR tox inconclusive, SW480 rereplic inconclusive, ELG1 repair inh inconclusive, MCF10A rereplic 13µM
CCc1csc(CCNC(=O)C2CCC(=O)N(Cc3cccc(C(F)(F)F)c3)C2)n1 (stereo not given)	none (no result: KB-3-1 tox, KB-V1 MDR tox)
COc1ccc(OC)c(N/C=C/C(=O)c2ccccc2)c1	ELG1 repair inh inconclusive, MCF10A rereplic inconclusive
O=C(COC(=O)c1cncc(Br)c1)NCc1ccccc1Cl	SW480 rereplic inconclusive
O=[N+]([O-])/C=C\c1ccc(N2CCOCC2)cc1	KB-3-1 tox inconclusive, KB-V1 MDR tox inconclusive, SW480 rereplic 14.6µM (no result: ELG1 repair inh)
